In the library only some 4.1% were active in any assay of this set; here they are far more common.
hgDAF12 agonist – activates the H. glycines DAF-12 receptor ligand-binding domain | HEK293 GAL4-hgDAF12 UAS-luciferase reporter, agonist luminescence; normalized to butyrate control | 370,000 compounds, 1.8% hits | activation, % at 6.8 µM | AID 687014;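 active = activation above a cutoff set at the mean of all screened compounds plus 3 SD, cut at about 10% in these data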;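 note: 0% = DMSO wells and 100% = sodium butyrate wells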
DAX1 inh-1 – DAX1 (NR0B1) inhibition, primary screen; HEK293T StAR-luciferase reporter, SF-1/DAX-1 repression relief; inhibition, % at 6.8 µM; AID 652010; 370,000 compounds, 1.1% hits;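 active = inhibition above the mean over all tested compounds plus 3 SD, cut at about 3.6% in these data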;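 note: 0% = DAX-1 cells with DMSO and 100% = cells lacking DAX-1 with DMSO; higher inhibition means more luminescence from relief of DAX-1 repression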
DAX1 inh-2 – NR0B1 (DAX1) inhibition; HEK293 Gal4-DAX1 luciferase reporter, luminescence; 340,000 compounds, 0.99% hits; inhibition, % at 6.75 µM; AID 504766; P51843;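 active = inhibition above the mean over all tested compounds plus 3 SD, cut at about 4.2% in these data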;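 note: 0% = DAX1-transfected cells with DMSO and 100% = empty-vector control cells with DMSO; inhibition shows as a rise in luminescence from relieved DAX1 repression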
Target sequence (P51843 207-470 limits assumed): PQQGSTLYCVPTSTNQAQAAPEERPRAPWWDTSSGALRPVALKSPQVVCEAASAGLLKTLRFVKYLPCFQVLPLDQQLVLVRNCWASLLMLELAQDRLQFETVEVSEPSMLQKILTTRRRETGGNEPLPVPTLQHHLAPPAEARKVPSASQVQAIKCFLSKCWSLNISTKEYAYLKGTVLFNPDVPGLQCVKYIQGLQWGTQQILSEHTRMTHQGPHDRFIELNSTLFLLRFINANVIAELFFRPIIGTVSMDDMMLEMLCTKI
hcDAF-12 act – activates DAF-12 receptor from parasite H. contortus | activation, % at 6.8 µM | HEK293 hcDAF-12 lit1-tk-luc reporter, luminescence; 0% DMSO, 100% Δ7-dafachronic acid | AID 652067 | 370,000 compounds, 1.4% hits;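 active = activation above the mean of all tested compounds plus 3 SD, cut at about 5.5% in these data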;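 note: 100% = response to 3 µM Δ7-dafachronic acid high control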
ssDAF-12 act – activates DAF-12 receptor from parasite S. stercoralis; 370,000 compounds, 1% hits; HEK293 ssDAF-12/GRIP1 lit1-tk-luc reporter, luminescence; % of 3 µM dafachronic acid response; activation, % at 6.8 µM;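 active = activation above the mean over all tested compounds plus 3 SD, cut at about 0.9% in these data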;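 note: 0% = DMSO-only wells and 100% = 3 µM delta7-dafachronic acid wells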
Numbers without * were called inactive; x = no result shown.

SMILES	hgDAF12 agonist	DAX1 inh-1	DAX1 inh-2	hcDAF-12 act	ssDAF-12 act
O=c1c2ccccc2oc2cc(NCCCN3CCOCC3)ccc12	11.7*	3.0	2.5	3.6	0.2
O=C1c2ccccc2NC(c2ccc3c(c2)OCCO3)N1c1ccc2c(c1)OCCO2 (stereo unspecified)	11.8*	2.0	-1.7	3.6	0.2
Fc1ccc2nc(N3CCOCC3)sc2c1	11.7*	1.0	0.5	1.1	-1.0
Clc1ccc(-c2nnc(SCc3cccc4ccccc34)n2Cc2ccco2)cc1	1.6	-2.0	x	-1.7	-2.0
COc1ccccc1NC(=S)NNC(=O)c1ccccc1Br	10.3	1.9	-0.7	3.8	1.3*
O=C(O)c1ccc(N/N=C/c2ccc(-c3ccc(Br)cc3)o2)cc1	4.5	1.0	0.7	0.5	-0.8
O=C(NC1CCCCC1)c1ccc(-c2cn[nH]c2)c2ccoc12	12.7*	1.4	x	-0.8	-0.7
COC(=O)CNC(=O)[C@H](Cc1ccccc1)NC1(C(=O)NCCc2c[nH]c3ccccc23)CCCCC1	0.1	x	x	1.4	-1.3
CN(Cc1cn(CC2CCCCC2)nn1)S(=O)(=O)c1ccccc1Br	-1.3	1.0	x	-2.8	-1.2
CC(C)Cc1nnc(NC(=O)CN2C(=O)NC3(CCCC3)C2=O)s1	-0.7	-0.2	0.5	-0.2	-0.9
C=CCN=C1S/C(=C\c2ccc(N(C)C)cc2)C(=O)N1CC=C	3.4	0.8	4.7*	-1.5	-0.9
CN(C)S(=O)(=O)c1ccc2c(c1)c(=O)c(C(=O)N1CCOCC1)cn2C	2.7	0.8	5.9*	1.9	-1.8
CSc1ccc(-c2nc(O)c3cnccn23)cc1	-2.5	-1.0	1.5	-2.4	-1.2
COc1cccc(COC(=O)Nc2ccccc2)c1OC	11.9*	3.2	x	2.1	-0.3
CC1(C)OC(=O)C2=C(C[C@@H](CCc3ccccc3)O[C@@H]2c2ccc(Cl)cc2)O1	1.8	-2.6	x	-0.2	-0.7
O=C(Oc1ccc2ccccc2c1Cl)N1CCCCCC1	5.7	4.1*	0.6	0.8	-0.4
CC(NC(=O)Nc1ccccc1)C(c1cccs1)N1CCOCC1 (stereo unspecified)	1.0	-0.8	0.8	2.6	-1.2
CC(Sc1ccccn1)C(=O)Nc1ccccc1 (stereo unspecified)	13.2*	1.8	1.6	3.5	-0.3
C=CCNc1cccc2c1S(=O)(=O)N[C@H](C)CO2	2.0	0.1	x	1.6	-1.3
COC(=O)c1cc2c(c3c4cc(OC)ccc4n(S(=O)(=O)c4cccc(C)c4)c13)C(=O)N(C)C2	-0.5	-0.7	x	-0.2	-1.2
COCCNC(=O)C(=O)NNS(=O)(=O)c1ccc(Cl)cc1	-1.0	-0.5	4.5*	-0.4	-1.5
O=C(NC1CCCCC1)N1CCc2ccccc2C1	12.9*	2.2	1.3	1.6	-1.1
CC(=O)c1c(C)[nH]c(C(=O)Nc2nccs2)c1C	12.0*	0.3	0.3	1.4	-1.0
Cc1ccsc1C(=O)OCC(=O)NC1CCCC1	5.1	2.3	1.5	5.0	0.3
COc1cc(/C=N/NC(=O)c2ccoc2C)cc(OC)c1OC	8.0	1.6	1.0	2.2	-1.4
SMILES	hgDAF12 agonist	DAX1 inh-1	DAX1 inh-2	hcDAF-12 act	ssDAF-12 act
CN(Cc1ccccc1)C(=O)OCc1cn(Cc2ccc(F)c(F)c2)nn1	2.1	0.3	x	-0.4	-1.1
Cc1ccc([N+](=O)[O-])cc1S(=O)(=O)N1CCN(C)CC1	-0.3	-0.4	6.3*	-0.4	-1.2
CCOC(=O)c1ccc(NC(=O)N2CCCCC2)cc1	x	x	1.7	x	x
CCC(=O)N1CCC1(C)C(=O)NS(=O)(=O)c1cccc(C#N)c1 (stereo unspecified)	1.7	-1.0	x	-0.9	-1.1
NNC(=O)C(=O)NCCCN1CCOCC1	-3.2	-0.2	5.7*	2.0	-1.4
Cc1ccc(C(=O)Cn2nnc3ccccc32)cc1[N+](=O)[O-]	0.4	0.6	6.0*	1.1	-0.4
COc1ccc(-c2csc(N)n2)cc1F	3.7	2.3	4.8*	1.6	-1.4
O=C(O)CSCc1nc2scc(-c3ccccc3)c2c(=O)[nH]1	2.8	0.0	5.8*	-1.1	-1.4
CN(CCN1CCOCC1)Cc1nc(-c2cccs2)no1	2.0	0.9	1.8	1.1	-1.0
O=C(NCc1ccco1)c1ccc(C(F)(F)F)cc1	1.7	0.1	x	-0.1	-1.5
CC1(C)Cc2c(sc3nc(-c4cccs4)n(N)c(=O)c23)CO1	3.2	-1.7	-1.2	0.2	-1.7
CC(C)COc1cccc(C(=O)Nc2ccc(S(=O)(=O)N3CCOCC3)cc2)c1	1.3	-0.2	-1.3	-1.7	-2.0
COc1ccc2c(c1)CC/C2=N\OC(=O)c1ccccc1C	9.4	0.7	2.5	1.5	2.1*
COc1ccc(OC)c(C2=NS(=O)(=O)N(C)C(C(=O)Nc3ccc(F)cc3F)=C2)c1	-6.7	-1.2	-0.9	-2.4	-1.8
CS(=O)(=O)N(CC(=O)NCc1ccncc1)c1ccc(F)c(Cl)c1	-2.4	0.7	-0.3	-0.7	-0.7
NS(=O)(=O)c1ccc(CNC(=O)Cc2ccccc2[N+](=O)[O-])cc1	4.5	0.0	0.8	5.6*	-0.3
O=C(Nc1ccc(Cl)cc1-c1nc2ccccc2s1)c1ccco1	x	x	-0.3	x	x
COc1cccc(CNC(=O)CN(c2ccc(C(C)C)cc2)S(=O)(=O)c2c(C)noc2C)c1	-1.5	0.1	-0.3	1.5	0.3
CCN(c1ccc(NC(=O)COC(=O)C(C)N=C2NS(=O)(=O)c3ccccc32)cc1)C(C)C (stereo unspecified)	0.8	-0.1	0.8	0.9	-1.0
Cc1cc2nc(-c3ccccc3)c(Cc3cccc(Cl)c3)n2c(C)c1Br	10.6*	0.7	x	2.7	-0.1
COc1ccc(NC(=O)Nc2nnc(-c3ccccc3F)s2)cc1	-2.8	1.0	1.1	-1.5	-1.4
COc1ccc(C(=O)c2[nH]c(N)c(C(=O)NCCc3c[nH]c4ccccc34)c2-c2ccc(C(F)(F)F)cc2)cc1	4.6	0.1	x	5.4	1.9*
COc1ccc(-c2csc(NC(=O)c3ccoc3C)n2)cc1	10.7*	1.7	1.9	1.1	-1.5
CCOC(=O)c1c(C)oc2c1c1c(c3ccccc32)OCN(Cc2cccnc2)C1	x	x	0.3	x	x

Screening results from PubChem BioAssay.
